Assay results taken from paper PMC4336329 (PLoS ONE, 2015).
Out of some 310,000 compounds screened, about 14,000 (4.5%) showed an effect of 50% or more. The effect is printed as a negative number. The entries come from a sample that favours strong results as a whole.

The compounds below were run against human ether-à-go-go-related gene (hERG) potassium channel (human, UniProt Q12809) (assay: primary screen, population patch clamp on CHO cells stably expressing hERG; higher = less effect of the substance).
human ether-à-go-go-related gene (hERG) potassium channel, sequence (Q12809 whole entry, looked up): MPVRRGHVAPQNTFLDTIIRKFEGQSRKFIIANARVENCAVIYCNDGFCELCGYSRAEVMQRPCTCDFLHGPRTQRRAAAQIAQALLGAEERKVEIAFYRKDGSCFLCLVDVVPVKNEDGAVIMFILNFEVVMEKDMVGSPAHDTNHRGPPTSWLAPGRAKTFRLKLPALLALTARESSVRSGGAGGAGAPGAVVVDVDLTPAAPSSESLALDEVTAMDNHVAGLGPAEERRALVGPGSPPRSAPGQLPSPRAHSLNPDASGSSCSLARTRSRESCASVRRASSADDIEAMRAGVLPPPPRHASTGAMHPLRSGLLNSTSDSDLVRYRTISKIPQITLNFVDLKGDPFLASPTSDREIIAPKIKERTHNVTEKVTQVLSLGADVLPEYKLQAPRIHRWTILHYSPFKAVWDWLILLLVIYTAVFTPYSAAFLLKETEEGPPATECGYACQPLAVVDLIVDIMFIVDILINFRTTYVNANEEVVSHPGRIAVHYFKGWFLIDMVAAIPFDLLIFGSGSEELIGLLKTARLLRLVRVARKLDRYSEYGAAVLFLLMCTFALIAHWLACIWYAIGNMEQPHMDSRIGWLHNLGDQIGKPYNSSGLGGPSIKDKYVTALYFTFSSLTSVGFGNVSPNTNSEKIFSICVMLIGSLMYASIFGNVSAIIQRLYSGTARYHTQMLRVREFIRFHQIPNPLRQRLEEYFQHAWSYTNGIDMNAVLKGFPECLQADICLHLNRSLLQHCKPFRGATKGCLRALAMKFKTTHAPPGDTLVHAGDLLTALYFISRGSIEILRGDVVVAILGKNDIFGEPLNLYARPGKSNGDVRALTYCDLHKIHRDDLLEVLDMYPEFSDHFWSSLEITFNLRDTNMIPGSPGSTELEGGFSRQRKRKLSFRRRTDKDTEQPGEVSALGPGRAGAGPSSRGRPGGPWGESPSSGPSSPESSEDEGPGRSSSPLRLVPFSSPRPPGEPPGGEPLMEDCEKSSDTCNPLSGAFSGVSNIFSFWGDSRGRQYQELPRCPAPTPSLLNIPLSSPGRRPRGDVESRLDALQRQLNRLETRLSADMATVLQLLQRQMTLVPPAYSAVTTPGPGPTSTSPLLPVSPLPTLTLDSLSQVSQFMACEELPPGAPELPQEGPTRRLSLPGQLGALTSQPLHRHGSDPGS
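Note: peak tail current of the secondary pulse compared with the same well before compound.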

In order of falling “hERG current change (%, negative = inhibition) at 10uM” value:
1. O=C(CN1CCOCC1)Nc1ccc(Cl)cn1  20.6%
2. O=C(NCCN1CCOCC1)C1CCN(Cc2ccccc2O)CC1  19.2%
3. COc1ccc2ccccc2c1CNc1nnnn1C  17.9%
4. Cc1cc(=O)oc2ccc(OCC(=O)O)cc12  16.1%
5. O=C1CSC(c2cccs2)N1c1ccccc1 (centres unmarked)  15%
6. CCCn1c(=O)c(C(=O)Nc2ncccc2O)c(O)c2ccccc21  11.1%
7. COc1ccc(OC)c(NC(=O)NCCc2cccc(Cl)c2)c1  10.1%
8. Cc1c(CC(=O)N2C[C@H]3C[C@@H](C2)c2cccc(=O)n2C3)c(=O)oc2cc(O)c(Cl)cc12  9.44%
9. C/C(=N\NC(=O)c1cccnc1)c1ccc(OC2OCCOC2Oc2ccc(/C(C)=N/NC(=O)c3cccnc3)cc2)cc1 (centres unmarked)  8.81%
10. COc1ccc(N2CCN(S(=O)(=O)c3ccc4c(c3)NC(=O)C(C)S4)CC2)cc1 (centres unmarked)  6.85%
11. Cc1c(CC(=O)N2C[C@H]3C[C@@H](C2)c2cccc(=O)n2C3)c(=O)oc2c(C)c(O)ccc12  4.94%
12. COc1ccc(S(=O)(=O)NC2CCCC2)cc1C(N)=O  4.15%
13. CC(C)(C)NS(=O)(=O)c1ccc(CCC(=O)NCc2ccco2)cc1  2.7%
14. CSc1ccc(S(=O)(=O)N2CCC(C(=O)N3CCOCC3)CC2)cc1  2.57%
15. Cc1nc2ccc(NC(=O)[C@@H](NC(=O)c3c(F)cccc3F)C(C)C)cc2s1  1.84%
16. O=C(CN1CCCCCC1)Nc1ccc(Cl)cn1  1.45%
17. O=C(CCS(=O)(=O)c1ccccc1)Nc1nc2c(s1)CCCC2  0.42%
18. Cc1ccccc1NCC(=O)N/N=C\c1ccc2c(c1)OCO2  -0.637%
19. NC(=O)c1ccc(NC(=O)CN2CCN(Cc3ccccc3)CC2)cc1  -0.874%
20. Cc1ccc2cccc(S(=O)(=O)Nc3c(C)n(C)n(-c4ccccc4)c3=O)c2n1  -0.878%
21. COc1ccc2c(C)c(CC(=O)N3C[C@H]4C[C@@H](C3)c3cccc(=O)n3C4)c(=O)oc2c1OC  -1.03%
22. CC/C(=N/NC(=O)CCC(=O)Nc1ccccc1OC)c1ccccc1  -1.67%
23. COc1ccc(N2CCN(C(=O)COC(=O)c3ccc(-n4nc(C)cc4C)cc3)CC2)cc1  -1.95%
24. C=CCCC1(C)C(=O)N(c2ccccc2)c2ccccc21 (centres unmarked)  -3.56%
25. Cn1nnnc1SCc1nc2scc(-c3ccccc3)c2c(=O)[nH]1  -3.59%
26. O=C(CN1CCN(Cc2ccccc2)CC1)Nc1ccc(N2CCOCC2)cc1  -3.67%
27. CCc1nc(SCC(=O)N2c3ccccc3CC2C)c2c(C)c(C)sc2n1 (centres unmarked)  -5.78%
28. Cc1cc(=O)oc2cc(OCC(=O)NCc3ccco3)ccc12  -6.81%
29. O=C(c1ccc(F)cc1)N1CCN(c2ccc(N3CCOCC3)nn2)CC1  -12%
30. CC(C)C(C(=O)Nc1ccc(S(=O)(=O)N2CCOCC2)cc1)N1C(=O)c2ccccc2C1=O (centres unmarked)  -16.2%
31. COc1ccc(-n2c(=O)n(Cc3ccccc3)c(=O)c3[nH]cnc32)cc1  -17.1%
32. O=C(CN1CCN(Cc2ccccc2)CC1)Nc1ccccc1  -26.9%
33. O=C(COc1ccc(F)cc1)NCC1(N2CCOCC2)CCCCC1  -27.9%
34. O=C(c1ccc2c(c1)OCO2)N1CCN(c2ccc(F)cc2)CC1  -30.4%
35. COc1ccc2c(C)c(CC(=O)N3C[C@H]4C[C@@H](C3)c3cccc(=O)n3C4)c(=O)oc2c1  -32.4%
36. COc1ccc2c(C)c(CCC(=O)N3C[C@H]4C[C@@H](C3)c3cccc(=O)n3C4)c(=O)oc2c1  -34.9%
37. CC1CCCN(c2nc3c(c(=O)n(C)c(=O)n3C)n2Cc2ccccc2)C1 (centres unmarked)  -40.9%
38. Cc1coc2cc3oc(=O)c(CC(=O)N4C[C@H]5C[C@@H](C4)c4cccc(=O)n4C5)c(C)c3cc12  -41.5%
39. Cc1coc2cc3oc(=O)c(CCC(=O)N4C[C@H]5C[C@@H](C4)c4cccc(=O)n4C5)c(C)c3cc12  -42.5%
40. CC(=O)c1ccc(N2CCN(C(=O)c3ccc4c(c3)OCO4)CC2)cc1  -45.4%
41. O=C(CN1CCN(Cc2ccccc2)CC1)Nc1ccc(-n2cnnn2)cc1  -48%
42. C=C(C)COc1ccc2c(C)c(CC(=O)N3C[C@H]4C[C@@H](C3)c3cccc(=O)n3C4)c(=O)oc2c1  -48.5%
43. CC(C)(C)c1ccc(C(=O)N2CCN(c3ccc(N4CCOCC4)nn3)CC2)cc1  -49.3%
44. CCc1ccc(N2CCN(C(=O)c3ccc4c(c3)OCO4)CC2)cc1  -50.3%
45. Cc1oc2c(C)c3oc(=O)c(CCC(=O)N4C[C@H]5C[C@@H](C4)c4cccc(=O)n4C5)c(C)c3cc2c1C  -51.7%
46. Cc1oc2cc3oc(=O)c(CCC(=O)N4C[C@H]5C[C@@H](C4)c4cccc(=O)n4C5)c(C)c3cc2c1C  -54%
47. Cc1cc(=O)oc2ccc(OCC(=O)N(Cc3ccc(F)cc3)Cc3ccco3)cc12  -58.8%
48. C=C(C)COc1ccc2c(C)c(CCC(=O)N3C[C@H]4C[C@@H](C3)c3cccc(=O)n3C4)c(=O)oc2c1  -60.4%
49. O=C(c1ccc(C(F)(F)F)cc1)N1CCN(c2ccc(N3CCOCC3)nn2)CC1  -67.9%
50. O=C(CN1CCN(Cc2ccccc2)CC1)Nc1ccc(Cl)cc1  -68.4%
51. O=C(CN1CCN(Cc2ccccc2)CC1)Nc1ccc(Br)cc1  -71.9%
52. Cc1c(CC(=O)N2C[C@H]3C[C@@H](C2)c2cccc(=O)n2C3)c(=O)oc2cc3occ(C(C)(C)C)c3cc12  -73.4%
53. O=C(CN1CCN(Cc2ccccc2)CC1)Nc1ccc(Cl)cn1  -74.5%
